Shiga toxin inh = Shiga toxin inhibition; Vero cells, Shiga toxin protein synthesis inhibition reporter; inhibition, % at 38.7 µM; 290,000 tested, 9.2% active; AID 2315; in the data active = inhibition mostly above about 28%, no sharp cut-off; inactive = mostly below about 43%; also: 0% is about no effect
Pf growth 96h = inhibits malaria parasite growth, 96 h. P. falciparum luciferase reporter growth, 96 h. Potency, µM (series often up to 28.7 µM), without a hit: top-dose activity change, negative = inhibition, hits mostly inhibitors. 320,000 tested, 6.9% active; also: potency is read from the fitted curve at half-maximal effect; % is scaled to controls: 0 for no effect and ±100 for the full control effect
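Readout is luminescence from an integrated firefly luciferase in P. falciparum. Red cells, 2% hematocrit and 0.05% parasitemia final, were cultured with compound through two parasite generations (96 hours) at 37 C, 5% CO2.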
Cycloheximide cs = affects cycloheximide protein synthesis inhibition readout, counter-screen; cell reporter, cycloheximide protein synthesis inhibition counterscreen; max response, %; 300,000 tested, 12% active; in the data active = max response mostly above about 13%, no sharp cut-off; inactive = mostly below about 14%; also: read at 38.3 µM for the half of the compounds with a filed dose; 0% is about no effect
Marburg entry inh = inhibitors of Marburg virus binding or cell entry. Marburg virus pseudotyped entry inhibition, cell reporter. Potency, µM (highest dose often 37.8 µM), for inactives: top-dose activity change, negative = inhibition, actives largely listed as inhibitors. 300,000 tested, 1.8% active. AID 540276; calls by dose curve; tested in HEK293 cells; also: potency is read from the fitted curve at half-maximal effect; % is scaled to controls: 0 for no effect and ±100 for the full control effect
LASV entry inh = blocks Lassa virus binding to or entry into cells; Lassa virus pseudotype entry inhibition, cell reporter; Potency, µM (top dose mostly 37.9 µM), inactives show top-dose activity change, negative = inhibition, actives largely listed as inhibitors; 300,000 tested, 1.2% active; calls by dose curve; tested in HEK293 cells; also: potency is read from the fitted curve at half-maximal effect; % is scaled to controls: 0 for no effect and ±100 for the full control effect; nearly all actives have a fitted effect of over 50% in size
Pf growth 48h = P. falciparum growth inhibition at 48 hours (one generation); P. falciparum luciferase growth in erythrocytes, 48 h; Potency, µM (highest dose often 28.7 µM), inactives show at the highest dose activity change, negative = inhibition, usual class: inhibitors; 310,000 tested, 5.9% active; AID 504832; also: potency is read from the fitted curve at half-maximal effect; % is scaled to controls: 0 for no effect and ±100 for the full control effect
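Luciferase-expressing parasites in RBCs, 2% Hct / 0.1% parasitemia final; RPMI 1640 + 0.5% Albumax; 37 C, 5% CO2, one generation; luminescence read-out, lower signal = inhibition.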
Numbers without * were called inactive; i = inactive; ? = inconclusive; · = not tested or not shown; [ ] = another dose, or the depositor's remark. Only some compounds are listed: those with a hit (about 19% of all), similar ones and a draw of the others. Unless noted, calls follow the shape of the dose curve; as a rule, active = well fitted inhibition curve with a large enough effect; inconclusive = small, poorly fitted or top-dose-only effect, or another doubt; inactive = no such curve, though single readings can be large or run the other way.

SMILES	Shiga toxin inh	Pf growth 96h	Cycloheximide cs	Marburg entry inh	LASV entry inh	Pf growth 48h
CCCCc1nnc(NC(=O)Cc2ccc(OC)c(S(=O)(=O)N3CCOCC3)c2)s1	·	?	·	-19.0%	12.0%	10.4µM*
CCN(CC)C(=O)c1csc(Nc2ccc(C)cc2)n1	48.9*	4.3%	20.0*	-20.5%	13.0%	?
CC(C)=CCN1CCN(Cc2nc(-c3ccc(F)cc3)cs2)CC1CCO (centres undefined)	4.2	?	-2.4	·	·	?
COc1cc2ncnc(NCCc3ccccc3)c2cc1OC	-11.2	?	-3.1	·	·	10.4µM*
COc1cc(CN(C)CCc2ccccn2)cc(OC)c1OC	5.4	?	-3.2	-1.4%	11.5%	4.0%
Fc1ccccc1CSc1ccc(-c2ccco2)nn1	119.6*	180.3%	49.7*	?	16.1%	248.5%
CC(=O)Nc1ccc(NC(=O)CCc2nc3sc4c(c3c(=O)[nH]2)CCCC4)cc1	·	-34.8%	·	21.4%	7.4%	?
CC1CCCN(C(=O)/C(=C/c2ccco2)NC(=O)c2ccccc2)C1 (centres undefined)	0.5	35.9%	-2.4	0.1%	-13.0%	-12.0%
C=C1CCC[C@]2(C)C[C@H]3OC(=O)C(CNCCN(CC)CC)[C@H]3CC12 (some centres undefined)	2.8	?	-6.1	?	?	?
COc1cc2[nH]c(C(=O)NCC3CCCO3)cc2c(OC)c1OC (centres undefined)	-16.9	3.4%	-5.1	9.8%[46.1 µM]	-23.7%[46.1 µM]	15.0%
CCN(CC)S(=O)(=O)c1ccc(NC(=O)c2ccc(Sc3nncn3C)c([N+](=O)[O-])c2)cc1	18.5	?	-2.0	-3.9%	?	11.7µM*
CCN(c1ccc(OC)cc1)S(=O)(=O)c1ccc2c(c1)CCN2C(=O)CCC(=O)O	1.3	·	-2.9	?	15.0%[14.3 µM]	?
O=C1Nc2cc(C(=O)NCCCN3CCCC3)ccc2S/C1=C/c1ccccc1F	-1.4	13.1µM*	5.3	·	·	?
CCC(CC)C(=O)N1N=C(c2ccc(NS(C)(=O)=O)cc2)CC1c1ccccc1 (centres undefined)	-12.2	?	-2.9	·	·	?
COc1ccc(-c2noc(CCC(=O)Nc3cccnc3)n2)cc1OC	71.3	?	26.4	0.0%	13.2%	-4.5%
O=C(Nc1cccc(Cl)c1)Nc1cccc(Cl)c1	68.5*	-16.9%	19.6*	?	-21.9%	3.7µM*
O=C(O)c1ccc(N=NN2CCCCCC2)cc1	73.6*	7.6%	42.2*	?	9.7%	138.6%
O=C(Nc1ccccc1)C(Cc1ccccc1)N1Cc2ccccc2C1=O (centres undefined)	·	·	·	·	-2.9%[46.1 µM]	·
CCOc1cc(CNCCc2c[nH]c3ccccc23)cc(Cl)c1OC	-6.2	6.57µM*	-2.5	?	-19.0%	?
Oc1ccc2c3c1O[C@H]1[C@@H](O)CC[C@@]4(O)C(C2)N(CC2CCC2)CCC314 (some centres undefined)	·	3.38µM*	·	22.7%	·	?
COc1ccc2c(c1OC)C(=O)OC2C1c2c(cc3c(c2OC)OCO3)CCN1C (centres undefined)	-17.8	13.1µM*	-2.7	?	?	?
CCCCc1ccc(NC(=O)C2(C)Cc3ccccc3C(=O)O2)cc1 (centres undefined)	·	·	·	7.1%[46.1 µM]	9.2%[46.1 µM]	·
COc1cc(-c2nnc(SCc3c(F)cccc3Cl)o2)cc(OC)c1OC	11.2	·	8.8	-19.7%	?	?
CC(C)Cn1c(N)c(C(=O)CSc2nnc(-c3ccco3)n2C)c(=O)n(C)c1=O	·	1.31µM*	·	·	·	5.22µM*
Cc1cc(C)c2c(N)c(C(=O)N/N=C/c3cccs3)sc2n1	91.9*	43.7%	53.5*	?	19.7%	95.7%
SMILES	Shiga toxin inh	Pf growth 96h	Cycloheximide cs	Marburg entry inh	LASV entry inh	Pf growth 48h
Cc1ccc(Cn2ncn(-c3ccccc3)c2=O)cc1	29.7	62.4%	18.6*	1.8%[46.1 µM]	2.4%	19.8%
Cc1nc(-c2ccc(C)c(S(=O)(=O)N3CCC(C(=O)NCc4ccc(Cl)cc4)CC3)c2)no1	·	·	·	·	-15.9%[46.1 µM]	·
O=[N+]([O-])c1ccc2c(c1)oc1ccccc12	-24.8	·	-1.8	-16.5%	-5.3%	29.8%
COc1ccc2oc(=O)c(C(=O)N3CCN(c4ccccc4)CC3)cc2c1	78.0	·	19.2*	27.2%	0.8%	0.0%
CCC(c1nnnn1CCOC)N(Cc1ccc(C)cc1)Cc1cc2cc(OC)ccc2[nH]c1=O (centres undefined)	20.7	7.7%	3.5	?	?	10.4µM*
CCCCN1C(=O)Nc2ccccc2S1=O (centres undefined)	-3.4	13.8%	-1.1	-27.4%	-1.5%	12.6%
CCOC(=O)/C(=N/Nc1ccccc1)c1csc(Nc2ccccc2)n1	-4.9	?	-0.8	-6.5%	1.8%	·
CCn1nnc2sc3c(c2c1=O)CCC(C)C3 (centres undefined)	24.8	0.0%	38.0*	5.6%[46.1 µM]	?	51.8%
CCCN(Cc1nnc(-c2ccccc2Cl)o1)C(=O)c1cc([N+](=O)[O-])cc([N+](=O)[O-])c1	-10.4	?	-1.7	?	1.7%[46.1 µM]	?
O=C(Nc1ccc(Cl)cc1)Nc1ccon1	28.8*	9.1%	15.3*	·	·	29.4%
CCN(CC)c1ccc(N=Nc2ncn[nH]2)cc1	123.7*	39.1%	33.6*	?	?	197.0%
CC(C)c1ccc(NC(=O)C2C3C=CC4(CN(Cc5cccnc5)C(=O)C24)O3)cc1 (centres undefined)	-3.6	?	5.9	·	·	-30.6%
COc1ccc(C(=O)c2c3ccccc3[n+]([O-])n2Cc2ccc(C(N)=O)cc2)cc1	·	6.57µM*	·	·	·	?
CC(=O)Nc1ccc(C(=O)NCCc2ccccc2)cc1	61.5*	-14.7%	59.6*	9.1%	?	77.3%
COc1ccc(Cc2nc3ccc(C(=O)NC(C)c4cnn(C)c4)cc3o2)cc1 (centres undefined)	-3.0	?	11.9	13.8%	5.4%	-10.9%
O=C(N/N=C/c1ccccc1[N+](=O)[O-])c1cccs1	88.5*	87.9%	40.6*	?	-14.5%[46.1 µM]	157.9%
Cc1ccc2oc(C(=O)N3CCC(N4CCSCC4)CC3)c(C)c2c1	1.3	?	3.1	?	3.3%[46.1 µM]	-3.4%
Cn1cc(/C=N\NC(=O)c2cccs2)c2ccccc21	62.7*	5.86µM*	48.5*	?	?	110.9%
O=C(O)c1ccc(N/N=C/c2ccc(-c3ccccc3Cl)o2)cc1	99.7*	-18.0%	50.4*	?	?	425.3%
CN(C)C(=O)c1ccc(COc2ccccc2Br)o1	86.2*	?	43.0*	21.6%	14.6%	107.6%
Cc1noc(C)c1CSc1nc2[nH]ncc2c(=O)n1-c1ccccc1	-5.2	17.2%	5.7	?	3.98µM*	?
O=C(OC1CCOC1=O)c1ccc2ncsc2c1 (centres undefined)	9.3	0.4%	-3.0	8.1%[46.1 µM]	-12.5%	-7.3%
CCOc1ccc(C(=O)Cn2cnc3ccccc3c2=O)cc1	116.9*	40.6%	56.6*	?	20.0%[46.1 µM]	32.2%
COCCn1nnnc1C(c1ccc(C)cc1)N1CCN(Cc2ccc3c(c2)OCO3)CC1 (centres undefined)	-13.8	·	-4.1	?	0.8%	?
CN(C)Cc1c[nH]c2ccccc12	·	9.28µM*	·	·	·	?
COc1ccc2[nH]c3c(NCc4ccco4)ncnc3c2c1	96.7*	0.0%	35.7*	?	-10.6%	?
CCOc1ccc(N2CC(C(=O)NC(C)C)CC2=O)cc1 (centres undefined)	11.4	?	-1.3	-0.6%	?	4.6%
O=C(Nc1cccnc1)c1ccc([N+](=O)[O-])s1	·	?	·	·	·	5.2µM*

From PubChem BioAssay
